Results reported in PubChem BioAssay (Tox21).
Records with an inconclusive call do not appear. Entries that show only a call come without a potency. Calls of active or inactive are those of the source. Calls follow the shape of the full dose curve.

Experiment: p53 small molecule agonists, cell-based qHTS assay with human liver microsomes (AID 1963577);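 also: p53 response element beta-lactamase reporter cells with liver microsomes plus NADPH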
How it was run: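 16 h, 37 C exposure of p53RE-bla cells to compounds with human liver microsomes and NADPH (0.5 mg/mL final each); detection via LiveBLAzer mixture, 2 h dark at room temperature.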

With CCCCC(CC)COP(=O)(O)O (stereo not drawn) the Potency was “inactive”.

In the case of O=C(O)Cc1cc(I)c(Oc2cc(I)c(O)c(I)c2)c(I)c1, the Potency is reported as “inactive”.

In the case of Cc1cc(C)c(C)c(C)c1, the Potency is reported as “inactive”.

In the case of C/C(=C\c1ccc(C(=O)O)cc1)c1ccc2c(c1)C(C)(C)CCC2(C)C, the Potency is reported as “inactive”.

With Cc1ccc(O)c(C(=O)c2ccccc2)c1 the Potency was “inactive”.

In the case of COCCOC(=O)CC#N, the Potency is reported as “inactive”.

In the case of COc1nccnc1CC(C)C, the Potency is reported as “inactive”.

With c1csc(SSc2cccs2)c1 the Potency was “inactive”.

In the case of CCc1c(C)[nH]c2c1C(=O)C(CN1CCOCC1)CC2 (stereo not drawn), the Potency is reported as “inactive”.

In the case of CCCCN(CCN(CCCC)C(=O)N1CCOCC1)C(=O)N1CCOCC1, the Potency is reported as “inactive”.

For CCCc1ccccc1O, the Potency was “inactive”.

With O=C(O)CCCl the Potency was “inactive”.

With COc1ccc(NC(=O)CC(C)=O)cc1 the Potency was “inactive”.

In the case of Cc1cc(C2CCCCC2)n(O)c(=O)c1, the Potency is reported as “inactive”.

With CC[C@]1(O)C[C@H]2CN(CCc3c([nH]c4ccccc34)[C@@](C(=O)OC)(c3cc4c(cc3OC)N(C=O)[C@H]3[C@@](O)(C(=O)OC)[C@H](OC(C)=O)[C@]5(CC)C=CCN6CC[C@]43[C@@H]65)C2)C1 the Potency was “inactive”.

With CCCCNCCCC the Potency was “inactive”.

For CCCCCCNC(=O)n1cc(F)c(=O)[nH]c1=O, the Potency was “inactive”.

For CCOc1ccc(O)cc1, the Potency was “inactive”.

In the case of CNC(=S)NN, the Potency is reported as “inactive”.

For c1ccc(C[n+]2cccc3ccccc32)cc1, the Potency was “inactive”.

For COC(=O)Nc1nc2ccc(C(=O)C3CC3)cc2[nH]1, the Potency was “inactive”.

In the case of O=C=NC1CCC(CC2CCC(N=C=O)CC2)CC1 (stereo not drawn), the Potency is reported as “inactive”.

In the case of Nc1ccc(-c2ccc(F)cc2)cc1, the Potency is reported as “inactive”.

In the case of CCO[Si](CC(C)C)(OCC)OCC, the Potency is reported as “inactive”.

With O=C[C@@H](O)[C@H](O)[C@H](O)CO the Potency was “inactive”.

For CC1=CCCC(C)(C)C12CCC(C)O2 (stereo not drawn), the Potency was “inactive”.

For COc1cc(NS(=O)(=O)c2ccc(N)cc2)nc(C)n1, the Potency was “inactive”.

In the case of CC(=O)OC(OC(C)=O)c1ccc([N+](=O)[O-])o1, the Potency is reported as “inactive”.

With C=CC(=O)OCC(C)OCC(C)OCC(C)OC(=O)C=C (stereo not drawn) the Potency was “inactive”.

With O=C(OCCc1ccccc1)c1ccccc1 the Potency was “inactive”.

For CC(=O)Oc1ccc(C2(c3ccc(OC(C)=O)cc3)Oc3ccccc3NC2=O)cc1, the Potency was “inactive”.

In the case of CC(C)C[C@H](NC(=O)[C@H](Cc1ccccc1)NC(=O)c1cnccn1)B(O)O, the Potency is reported as “inactive”.

In the case of O=S(=O)(O)c1cc(I)c(O)c2ncccc12, the Potency is reported as “inactive”.
